The source of these data is article PMC5540273 (PLoS ONE, 2017).

For one test, the system named is CLK2. The conditions noted are these: concentration: 1 μM, replicates: in singlicate; n = 1.
The test system of a further test is CLK3. The conditions noted are these: concentration: 1 μM, replicates: in singlicate; n = 1.
A further test has as its system CLK4. The conditions noted are these: concentration: 1 μM, replicates: in singlicate; n = 1.
The subject of another test is CSF1R-autoinhibited. The conditions noted are these: concentration: 1 μM, replicates: in singlicate; n = 1.
The subject of a further test is CSF1R. The conditions noted are these: concentration: 1 μM, replicates: in singlicate; n = 1.
In a further test the test system is CSK. The conditions noted are these: concentration: 1 μM, replicates: in singlicate; n = 1.
For the next test, the system named is CSNK1A1L. The conditions noted are these: concentration: 1 μM, replicates: in singlicate; n = 1.
The test system of the next test is CSNK1A1. The settings on record: concentration: 1 μM, replicates: in singlicate; n = 1.
A further test concerns CSNK1D. The settings on record: concentration: 1 μM, replicates: in singlicate; n = 1.
Another test deals with CSNK1E. The settings on record: concentration: 1 μM, replicates: in singlicate; n = 1.
In another test the test system is CSNK1G1. The conditions noted are these: concentration: 1 μM, replicates: in singlicate; n = 1.
The subject of another test is CSNK1G2. The settings on record: concentration: 1 μM, replicates: in singlicate; n = 1.
In the next test the test system is CSNK1G3. The conditions noted are these: concentration: 1 μM, replicates: in singlicate; n = 1.
Another test has as its system CSNK2A1. The conditions noted are these: n = 1.
The next test deals with CSNK2A2. The conditions noted are these: n = 1.
The next test relates to T1, CTK.
T1 construct: gene MATK
The conditions noted are these: concentration: 1 μM, replicates: in singlicate; n = 1.

Another test deals with DAPK1. The conditions noted are these: concentration: 1 μM, replicates: in singlicate; n = 1.
In a further test the test system is DAPK2. The conditions noted are these: concentration: 1 μM, replicates: in singlicate; n = 1.
Another test concerns DAPK3. The settings on record: concentration: 1 μM, replicates: in singlicate; n = 1.
Another test has as its system T2, DCAMKL1.
T2 construct: gene DCLK1
The conditions noted are these: concentration: 1 μM, replicates: in singlicate; n = 1.

Where [1] appears, read: concentration: 1 μM, replicates: in singlicate.

Each structure is given as a SMILES string. Like-named read-outs stand apart in the source and are kept apart here.
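Further: KINOMEscan kinase panel screen.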

As for `CC(C)c1nc(-c2cccc(NS(=O)(=O)c3c(F)cccc3F)c2)c(-c2ccnc(Nc3ccc(N4CCOCC4)nc3)n2)s1.Cl` [GSK1723980], the “%Inh” value with CLK2 worked out at 0%; with CLK3, 0%; with CLK4 it was 0%; with CSF1R-autoinhibited it was 0%; in the test with CSF1R it was 52%; in the test on CSK, 96.5%. The “%Inh” value in the test on CSNK1A1L is 0%; in the test with CSNK1A1, 95.1%; with CSNK1D, 0%; in the test on CSNK1E, 10%; in the test with CSNK1G1 it was 2%; in the test on CSNK1G2, 0%. In addition, the “%Inh” value turned out to be 0% in the test with CSNK1G3; 2% in the test on CSNK2A1 (setting [1]); 0% in the test with CSNK2A2 (setting [1]); 37% in the test on CTK; 3% in the test on DAPK1; 0% in the test on DAPK2. In addition, the “%Inh” value with DAPK3 is 0%; in the test with DCAMKL1, 11%.

As for `Cc1ccc(NC(=O)c2cccc(N3CCCCC3)c2)cc1-c1ccc(C(=O)NCC2CC2)cc1` [GSK1917008], the “%Inh” value is 1% in the test with CLK2; 0% with CLK3; 32% in the test with CLK4; 0% with CSF1R-autoinhibited; 45% with CSF1R; 0% in the test on CSK. Also, the “%Inh” value with CSNK1A1L was found to be 18%; in the test on CSNK1A1 it was 20%; in the test on CSNK1D, 27%; in the test on CSNK1E, 21%; in the test with CSNK1G1, 8%; with CSNK1G2, 0%. For the same compound, the “%Inh” value with CSNK1G3 was determined as 24%; in the test with CSNK2A1 (setting [1]) it was 29%; in the test with CSNK2A2 (setting [1]), 10%; with CTK it was 17%; in the test on DAPK1 it was 0%; in the test on DAPK2, 0%. Besides, the “%Inh” value in the test on DAPK3 turned out to be 29%; in the test with DCAMKL1, 16%.

As to `Cc1cc(-c2c(-c3ccc(F)cc3)ncn2CCCN2CCOCC2)nc(N)n1` [SB-222517], the “%Inh” value in the test with CLK2 is given as 30%; in the test with CLK3, 0%; in the test on CLK4, 16%; in the test with CSF1R-autoinhibited it was 17%; in the test on CSF1R it was 14%; with CSK, 7%. Also, the “%Inh” value in the test on CSNK1A1L is listed as 0%; in the test with CSNK1A1 it was 17%; with CSNK1D, 7%; in the test on CSNK1E, 1%; in the test with CSNK1G1 it was 0%; in the test on CSNK1G2, 8%. Further, the “%Inh” value in the test with CSNK1G3 is on record as 0%; with CSNK2A1 (setting [1]), 0%; in the test with CSNK2A2 (setting [1]), 0%; with CTK, 0%; in the test with DAPK1 it was 0%; in the test on DAPK2 it was 21%. Besides, the “%Inh” value turned out to be 38% in the test with DAPK3 and 40% in the test with DCAMKL1.

As for `CN(C)CCNS(=O)(=O)c1ccc(-c2ccnc3[nH]ccc23)cc1` [GSK977620], the “%Inh” value with CLK2 was determined as 92.3%; with CLK3, 70%; with CLK4, 94.4%; in the test with CSF1R-autoinhibited, 0%; in the test on CSF1R, 27%; in the test on CSK, 0%. Moreover, the “%Inh” value came to 16% with CSNK1A1L; 29% in the test with CSNK1A1; 38% in the test on CSNK1D; 48% in the test with CSNK1E; 0% in the test on CSNK1G1; 0% in the test with CSNK1G2. Further, the “%Inh” value was found to be 5% in the test on CSNK1G3; 30% in the test on CSNK2A1 (setting [1]); 11% in the test on CSNK2A2 (setting [1]); 0% in the test on CTK; 76% with DAPK1; 44% in the test on DAPK2. Also, the figures for the “%Inh” value in the test on DAPK3 and in the test on DCAMKL1 were 88% and 18%, respectively.

Regarding `Cc1cccc(Nc2nc(N[C@H]3CCCC[C@H]3N)ncc2C(N)=O)c1.Cl` [GSK986310], the “%Inh” value in the test with CLK2 amounted to 28%; in the test with CLK3, 27%; in the test with CLK4 it was 24%; in the test with CSF1R-autoinhibited it was 0%; in the test with CSF1R, 78%; in the test on CSK, 12%. Besides, the “%Inh” value was found to be 59% with CSNK1A1L; 46% in the test with CSNK1A1; 50% with CSNK1D; 64% in the test on CSNK1E; 21% with CSNK1G1; 0% in the test with CSNK1G2. The “%Inh” value in the test on CSNK1G3 is 37%; in the test with CSNK2A1 (setting [1]), 36%; with CSNK2A2 (setting [1]) it was 25%; in the test on CTK, 0%; with DAPK1 it was 86%; in the test with DAPK2, 70%. The results for the “%Inh” value in the test on DAPK3 and in the test on DCAMKL1 were 59% and 32%, respectively.

For the compound `CCNC(=O)/C=C/c1n[nH]c2cc(Sc3ccccc3C(=O)NC)ccc12`, the “%Inh” value is on record as 0% in the test with CLK2; 14% in the test with CLK3; 3% in the test with CLK4; 36% with CSF1R-autoinhibited; 99.8% with CSF1R; 3% in the test with CSK. Besides, the “%Inh” value in the test on CSNK1A1L is 0%; in the test on CSNK1A1, 21%; in the test with CSNK1D, 0%; in the test with CSNK1E, 18%; with CSNK1G1, 13%; in the test on CSNK1G2, 0%. Besides, the “%Inh” value in the test on CSNK1G3 worked out at 13%; in the test on CSNK2A1 (setting [1]), 24%; in the test on CSNK2A2 (setting [1]), 0%; in the test with CTK, 6%; in the test with DAPK1 it was 13%; with DAPK2, 8%. Moreover, the “%Inh” value with DAPK3 was found to be 15%; with DCAMKL1 it was 0%.

Turning to `CNc1nccc(-c2ccc3c(N)n[nH]c3c2)n1` [GSK2206003], the “%Inh” value was determined as 84% in the test with CLK2; 48% with CLK3; 95.5% in the test on CLK4; 11% in the test on CSF1R-autoinhibited; 6% with CSF1R; 0% in the test with CSK. Also, the “%Inh” value is 6% in the test with CSNK1A1L; 0% in the test with CSNK1A1; 20% in the test on CSNK1D; 28% with CSNK1E; 14% in the test with CSNK1G1; 0% in the test with CSNK1G2. Moreover, the “%Inh” value amounted to 33% with CSNK1G3; 43% in the test on CSNK2A1 (setting [1]); 62% in the test with CSNK2A2 (setting [1]); 0% in the test on CTK; 29% with DAPK1; 31% in the test on DAPK2. Besides, the results for the “%Inh” value in the test on DAPK3 and in the test on DCAMKL1 were 39% and 0%, respectively.

Take `COc1cc(Nc2nccc(N3CCC(NC(=O)Nc4ccc5c(c4)OCO5)C3)n2)cc(OC)c1OC` (centres unmarked) [GSK1379766]: the “%Inh” value in the test with CLK2 worked out at 0%; in the test with CLK3 it was 2%; in the test with CLK4, 0%; with CSF1R-autoinhibited, 0%; in the test with CSF1R it was 41%; in the test with CSK, 0%. For the same compound, the “%Inh” value is on record as 0% with CSNK1A1L; 0% with CSNK1A1; 0% in the test with CSNK1D; 20% in the test with CSNK1E; 10% with CSNK1G1; 0% in the test on CSNK1G2. For the same compound, the “%Inh” value in the test on CSNK1G3 came to 4%; with CSNK2A1 (setting [1]) it was 4%; with CSNK2A2 (setting [1]) it was 16%; with CTK it was 0%; with DAPK1, 5%; in the test on DAPK2, 0%. Besides, the “%Inh” value in the test with DAPK3 and in the test on DCAMKL1 was 7% in each case.

`Cn1cc(-c2cnc(N)c3c(-c4ccc5c(c4)CCN5C(=O)Cc4ccccc4)csc23)cn1` [GSK2593074]: the “%Inh” value in the test with CLK2 is 19%; in the test on CLK3, 0%; in the test on CLK4, 0%; in the test with CSF1R-autoinhibited, 39%; in the test with CSF1R, 99.9%; in the test on CSK it was 20%. In addition, the “%Inh” value was determined as 0% in the test with CSNK1A1L; 21% in the test with CSNK1A1; 0% in the test with CSNK1D; 1% with CSNK1E; 21% in the test with CSNK1G1; 7% in the test on CSNK1G2. Moreover, the “%Inh” value with CSNK1G3 was 22%; in the test on CSNK2A1 (1 µM) it was 0%; with CSNK2A2 (1 µM), 1%; with CTK, 62%; in the test on DAPK1, 38%; in the test with DAPK2, 21%. For the same compound, the “%Inh” value with DAPK3 turned out to be 7%; with DCAMKL1 it was 0%.

Regarding `Fc1cc(Cl)ccc1Nc1ccnc2cc(-c3ccc(CN4CCSCC4)o3)ccc12` [GW560106], the “%Inh” value in the test with CLK2 is 0%; with CLK3, 0%; with CLK4, 22%; with CSF1R-autoinhibited, 52%; in the test on CSF1R, 92.3%; in the test on CSK, 13%. For the same compound, the “%Inh” value is on record as 0% in the test on CSNK1A1L; 0% in the test on CSNK1A1; 6% in the test on CSNK1D; 27% in the test on CSNK1E; 0% in the test on CSNK1G1; 0% in the test with CSNK1G2. The “%Inh” value worked out at 14% in the test on CSNK1G3; 0% in the test on CSNK2A1 (setting [1]); 100% with CSNK2A2 (setting [1]); 0% in the test on CTK; 0% in the test with DAPK1; 0% with DAPK2. In addition, the “%Inh” value was found to be 11% in the test on DAPK3 and 7% in the test on DCAMKL1.
